Screening data (PubChem BioAssay)
MazEF act: activators of E. coli MazEF toxin-antitoxin RNase | P0AE70 | FAM/BHQ RNA-DNA oligo cleavage fluorescence, 5 h | activation, % at 20 µM | 0.32% of 350,000 active | AID 504720; in the data active = activation above about 50%
Target sequence (P0AE70 whole entry, looked up): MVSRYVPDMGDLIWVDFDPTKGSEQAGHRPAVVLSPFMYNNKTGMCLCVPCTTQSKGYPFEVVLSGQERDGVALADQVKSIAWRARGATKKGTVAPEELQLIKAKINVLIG
Anthrax LF prot: inhibitors of Bacillus anthracis lethal factor protease; inhibition, % at 10 µM; multiplex microsphere protease cleavage assay, LF; P15917; 0.12% of 360,000 active; also: plate controls were buffer without enzyme for full effect and enzyme alone for no effect
BoNT A protease: blocks Botulinum neurotoxin A light chain protease; inhibition, % at 10 µM; 0.17% of 360,000 active; multiplex microsphere protease substrate cleavage, flow cytometry; also: plate controls were buffer without enzyme for full effect and enzyme alone for no effect
Bead autofluor: flagged as autofluorescent in microsphere protease counterscreen | compound autofluorescence counterscreen, microsphere flow cytometry; active compounds read high | fluorescence intensity (test concentration not listed) | 3.1% of 360,000 active | AID 624483; in the data active = fluorescence intensity above about 16000; inconclusive = no clear call, values can overlap the other calls
BoNT F protease: blocks Botulinum neurotoxin F light chain protease | Multiplex microsphere protease cleavage assay, flow cytometry | inhibition, % at 10 µM | 0.22% of 360,000 active | AID 588497; in the data active = inhibition above about 35%, passing the limit was not always enough; inconclusive = no clear call, values can overlap the other calls; also: plate controls were buffer without enzyme for full effect and enzyme alone for no effect
* hit, by the source's call; ? = inconclusive; · = no result given. A selection: hits, their analogues and other compounds. The true share with any hit is near 3.7%. Rule as the data show it, unless noted: active = inhibition above about 30%; inconclusive = no clear call, values can overlap the other calls; inactive = below that.

SMILES	MazEF act	Anthrax LF prot	BoNT A protease	Bead autofluor	BoNT F protease
Cc1nn(C)cc1C(=O)Nc1c(C)nn(Cc2ccccc2Cl)c1C	0	-2	1	7280	-5
O=C(NCN1CCc2ccccc2C1)c1cnccn1	10	-2	0	11833	-11
COc1ccc(C(CNC(=O)C(CCSC)NC(=O)c2ccccc2Cl)N2CCCCC2)cc1 (centres undefined)	5	-1	1	3610	1
Cn1c(CNC(=O)c2cccs2)nnc1SCC(=O)Nc1ccc(Cl)cc1	-6	-4	?	21585*	0
COc1cc2c(cc1OC)[C@@H](NC(=O)COc1ccccc1)[C@H](OCc1ccccc1)C2	9	1	-1	3594	-4
CCOC(=O)CN1C(=O)CSc2ccccc21	-1	1	-3	24381*	-6
CSCCC1NC2(C(=O)Nc3c(Cl)cccc32)[C@@H]2C(=O)N(C3CCCC3)C(=O)[C@H]12 (some centres undefined)	-1	-2	2	21812*	2
CCn1c(SCC(=O)NC2CC2)nnc1-c1cccs1	1	2	3	7427	7
CCS(=O)c1ccccc1C(=O)OCC(=O)Nc1ccc2ccccc2c1 (centres undefined)	2	-8	0	3927	-6
Cc1oc(-c2ccccc2F)nc1CN1CCC(C(=O)NCc2cccnc2)CC1	1	-1	1	20391*	1
CN(c1ccccc1)C(c1ccc(F)cc1)c1nnnn1C1CCCC1 (centres undefined)	-2	-5	?	23833*	-8
CN1CCN(CC(=O)Nc2c(C(=O)C3CC3)oc3ccccc23)CC1	0	-1	1	22556*	0
Fc1cccc(/C=N/NC(=S)Nc2ccccc2Cl)c1	-20	-3	0	2012	-3
Oc1ccc(/C=C/c2nc(-c3ccccc3O)n(-c3ccccc3)n2)cc1	7	-5	-2	24194*	-4
Cc1ccc2nc(N(CCN(C)C)C(=O)C3CCN(S(=O)(=O)c4cccs4)CC3)sc2c1	-6	6	0	3889	9
Cc1ccc(Cn2ccc(NC(=O)c3cc(-c4ccc(F)cc4)on3)n2)cc1	-14	0	-1	24044*	-3
COc1ccccc1-n1cnnc1SCC(=O)c1cc(C)n(Cc2cccs2)c1C	-1	-1	-1	17083*	-1
COC(=O)Nc1ccc(S(=O)(=O)N2CCCc3cccc(O)c32)cc1	-5	-3	1	2979	-3
Cc1ccccc1CSCCNC(=O)CSCc1ccc([N+](=O)[O-])cc1	-4	-3	?	21363*	0
O=C(Cc1csc(N2CCOCC2)n1)N/N=C/c1ccc(O)c(O)c1O	-7	-11	-2	4253	-16
c1ccc(-c2csc3ncnc(NCCCN4CCOCC4)c23)cc1	4	3	0	2740	3
CC(C)(C)NC(=O)C(c1c[nH]c2ccccc12)N(C(=O)Cn1nnc(-c2ccc(Cl)cc2)n1)c1ccccc1F (centres undefined)	0	-1	-1	2094	-2
Cc1cc2oc(=O)c3c(c2cc1OCc1nn[nH]n1)CCCC3	-1	-4	0	4546	-5
O=C(Nc1ccc(Cl)cc1)P(=O)(O)c1ccccc1	-6	-3	0	4156	6
CC(C(=O)N1CCN(c2ccc(Cl)cc2)CC1)c1ncc(C(F)(F)F)cc1Cl (centres undefined)	0	-3	-1	16547*	-1
SMILES	MazEF act	Anthrax LF prot	BoNT A protease	Bead autofluor	BoNT F protease
CCOc1ccc(-c2cc(C(=O)N3CCN(C)CC3)c3ccccc3n2)cc1	1	1	2	23119*	1
CC1(C)SC2C(C(=O)O)N=C(Cc3ccccc3)N2C1C(=O)O (centres undefined)	2	1	0	3559	-9
Cc1nn(C2CCOC(C)(C)C2)c2c1C(c1ccc(OC(C)C)cc1)SCC(=O)N2 (centres undefined)	-7	0	0	21930*	-2
COc1cccc(CN2CCN(c3cccc(C(F)(F)F)c3)CC2)c1OC	-8	-5	-1	16287*	-5
O=C(N(c1ccccc1)c1ccccc1)n1ccnc1	3	-4	-7	21662*	-8
Cc1ccc(Cn2c(C)c(C(=O)NCC(C)C)sc2=O)cc1	·	-10	-1	5330	-7
COc1ccccc1/C=C/C=C1\Oc2c(ccc(O)c2CN2CCN(CCO)CC2)C1=O	-134	12	31*	2160	1
